The structures appear in SMILES notation. Activity calls are given as the source filed them.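 How the source made its calls: active means fitted half-maximal concentration AC50 at or below ten times the highest valid tested dose, with signal falling as DNA is displaced (actives reach about 34 µM in these data); inconclusive means flat fit at moderate signal loss, or poor fit quality; inactive means the rest, including signal rising instead of falling.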

Our source for the AC50 values is PubChem BioAssay AID504727 (Broad Institute, 2011).

The nature of this test: acridine orange-DNA binding displacement – biochemical, fluorescence polarization, cherry-picked samples, set 2, artefact control for KSHV LANA DNA-binding inhibitor project, dose response (AID 504727). As to conditions: series mostly up to 35 µM. On the technique in general: Fluorescence polarisation rises when a labelled molecule tumbles more slowly, as on binding a larger partner.
Consider `COc1ccc(C2(CNC(=O)CCC(=O)O)CCCC2)cc1OC`, for which the AC50 entry is “inactive”.

On to `C/C(=N\NC(=O)CCc1c(C)n[nH]c1C)c1ccc([N+](=O)[O-])cc1`, for which the AC50 result was “inactive”.

For `O=C(O)C1(c2ccccc2)CCN(S(=O)(=O)c2ccc(Cl)s2)CC1`, the AC50 entry was “inactive”.

Take `COc1ccc2[nH]c3c(C)c4cc[n+](C)cc4c(C)c3c2c1`: the concentration at half-maximal activity (AC50) was 2.53 µM (active).

Regarding `COc1ccc(-c2n[nH]c(=S)n2-c2ccc(C)cc2)cc1`, the AC50 result was “inactive”.

Regarding `CC(C)C(C(=O)O)N1C(=O)/C(=C/C=C/c2ccco2)SC1=S` (centres undefined), the AC50 result is “inactive”.

For the compound `NNc1nnc2c3cc(F)ccc3n(Cc3ccccc3)c2n1`, the AC50 result is “inactive”.

As for `O=c1[nH]c2c(s1)C=Nc1ccccc1N2`, the AC50 is 6.39 µM (active).

Consider `O=C(O)c1cccc(-n2cccc2/C=C/[N+](=O)[O-])c1`, for which the AC50 entry is “inactive”.

Turning to `O=C1CN=C(Nc2ccccc2Cl)N1Cc1ccc2c(c1)OCO2`, the AC50 result was “inactive”.

Regarding `Cc1ccc(OCC(=O)NC(=S)Nc2cccc(NC(=O)c3ccc(Cl)cc3Cl)c2)cc1`, the AC50 entry is “inactive”.

With `COc1ccccc1CNC(=O)C(=O)NCC1CCCN1S(=O)(=O)c1cccs1` (centres undefined), the AC50 entry is “inactive”.

Turning to `CCCc1cc(C(=O)Nc2ccc(C(=O)c3ccc(C)cc3)cc2)n(C)n1`, the AC50 entry was “inactive”.

As for `COc1cc(C(=O)O)cc(NC(=O)c2ccco2)c1OC`, the AC50 entry was “inactive”.

`COc1ccc(NC(=O)CO/N=C2/CCCc3nonc32)c(OC)c1`: the AC50 result was “inactive”.

As for `CCOC(=O)c1c(C)n(C)c2ccc(OCCN(C)C)cc12`, the AC50 entry was “inactive”.

In the case of `CC(C)N(C(=S)Nc1cccnc1)c1ccccc1`, the AC50 entry was “inactive”.

For the compound `CC1CC(C)(C)NC(=S)N1CC(=O)N(C)Cc1ccccc1` (centres undefined), the AC50 entry is “inactive”.

In the case of `O=C(Nc1ccc2c(c1)OCO2)N1CCCc2ccccc21`, the AC50 result is “inactive”.

Consider `Cc1c(N)cc(S(=O)(=O)O)cc1NC(=O)c1cccc([N+](=O)[O-])c1`, for which the AC50 result is “inactive”.

With `COc1ccc(-c2csc(NC(=O)CSc3nc(C)nc4sc(C(=O)O)c(C)c34)n2)cc1`, the AC50 result is “inactive”.

For `O=C(OCCN1C(=O)c2cccc3c(N4CCOCC4)ccc(c23)C1=O)c1ccc(Cl)cc1`, the AC50 was 18.5 µM (active).

Consider `O=C1CCN2C=Nc3cccc4ccc1c2c34`, for which the half-maximal activity concentration (AC50) was 2.29 µM (active).

Turning to `Nc1c(-c2ccccn2)cnn1-c1nc(-c2ccc(F)cc2)cs1`, the AC50 entry is “inactive”.

For `Nc1ccccc1C(=O)N1O[C@@H]2C=C[C@H]1CC2`, the AC50 result was “inactive”.

Take `CC(Sc1ncccn1)C(=O)NNC(=O)c1cccc(Cl)c1` (centres undefined): the AC50 entry was “inactive”.

For `O=C(O)C(Cc1ccccc1)N1C(=O)/C(=C/C=C/c2ccco2)SC1=S` (centres undefined), the AC50 result is “inactive”.

Regarding `O=c1nc(N2CCOCC2)ccn1-c1nc(-c2ccccc2)sc1-c1ccccc1`, the AC50 entry was “inactive”.

As for `Cc1ccccc1NC(=O)CN1C(=O)N/C(=C\c2cccn2-c2cccc(C(=O)O)c2)C1=O`, the AC50 result is “inactive”.

In the case of `Cc1noc(C)c1C(=O)N1CCN(c2ccc(OCc3ccccc3)cc2)CC1`, the AC50 entry is “inactive”.

With `COc1ccc(C(=O)N/N=C/c2ccc(OC)c(COc3ccccc3)c2)cc1`, the AC50 entry is “inactive”.

Take `O=C(Cn1ncc(N2CCCC2)c(Cl)c1=O)c1ccc(Cl)cc1`: the AC50 result is “inactive”.

With `COC(=O)\C(C(C)=O)=C(/C=C/C=C/C=C/N(C)C)N(C)C`, the AC50 result was “inactive”.

On to `CCCc1nc(SC)[nH]c(=O)c1C`, for which the AC50 result was “inactive”.

As for `C/C(=N\Nc1nc2c(s1)CCCC2)c1ccc(Cl)cc1`, the AC50 result is “inactive”.

On to `CC(C)Cn1c(N)c(C(=O)CSc2nnc(-c3ccco3)n2C)c(=O)n(C)c1=O`, for which the AC50 result is “inactive”.

With `CCOC(=O)C1=C(COC(=O)c2ccc([N+](=O)[O-])s2)NC(=O)NC1C` (centres undefined), the AC50 entry is “inactive”.

Take `O=C(NCCCN1CCCC1=O)c1ccc2c(c1)ncn2C1CCCCC1`: the AC50 entry was “inactive”.

For the compound `CCOC(=O)C1C2C=CC3(CN(c4cccc(Cl)c4)C(=O)C13)O2` (centres undefined), the AC50 entry is “inactive”.

The term AC50 denotes the concentration giving half of the maximal activity seen.
